Measurements taken from the supplement of paper PMC13380429.

What was measured:
[1] = system: Vero E6 infected with SARS-CoV-2; assay: morphology score (similarity to uninfected cells); higher = more like uninfected cells; conditions: 24 h
[2] = system: Vero E6 infected with SARS-CoV-2; assay: SARS-CoV-2 infection rate relative to infected DMSO; higher = more infection, active = 60 or less; conditions: 24 h

| Compound | morphology score [1] | SARS-CoV-2 infection rate [2] |
| --- | --- | --- |
| CCC/C=C1\OC(=O)C2=C1CCC=C2 [ligustilide] (10 µM) | 0.0279 | 108% (inactive) |
| COc1ccc(NC(=O)c2ccc(C(=N)N(C)C)cc2)c(C(=O)Nc2ccc(Cl)cn2)c1 [betrixaban] (10 µM) | 0.0893 | 91% (inactive) |
| CCc1ccc(Cc2ccc3c(c2)[C@]2(OC3)O[C@H](CO)[C@@H](O)[C@H](O)[C@H]2O)cc1 [tofogliflozin] (10 µM) | 0.023 | 94.5% (inactive) |
| CN(C)CCCSc1ccccc1NC(=O)/C=C/c1ccccc1 [cinanserin] (10 µM) | 0.164 | 92% (inactive) |
| OCCn1cc(-c2ccc3c(c2)CC/C3=N\O)c(-c2ccncc2)n1 (10 µM) | 0.0962 | 79.5% (inactive) |
| CCC[C@H](NC(=O)[C@@H]1[C@H]2CCC[C@H]2CN1C(=O)[C@@H](NC(=O)[C@@H](NC(=O)c1cnccn1)C1CCCCC1)C(C)(C)C)C(=O)C(=O)NC1CC1 [telaprevir] (10 µM) | 0.229 | 106% (inactive) |
| COc1cc(/C=C/C(N)=O)cc(OC)c1OC [cintriamide] (10 µM) | -0.0883 | 110% (inactive) |
| C=CCN(C)CCCCCCOc1ccc(C(=O)c2ccc(Br)cc2)c(F)c1 (10 µM) | 0.728 | 33.5% (active) |
| CCN(CC)CCOc1ccc(C(O)(Cc2ccc(Cl)cc2)c2ccc(C)cc2)cc1 (stereo unspecified) [Triparanol] (0.833333 µM) | 0.0848 | 77.5% (inactive) |
| CCCN(C/C=C/I)C1CCc2cccc(O)c2C1 (stereo unspecified) [8-hydroxy-PIPAT] (10 µM) | -0.0478 | 106% (inactive) |
| C#Cc1cccc(Nc2ncnc3cc(OC)c(OCCCCCCC(=O)NO)cc23)c1 (0.833333 µM) | -0.262 | 122% (inactive) |
| NS(=O)(=O)c1cc2c(cc1Cl)NC(C(Cl)Cl)NS2(=O)=O (stereo unspecified) [trichlormethiazide] (10 µM) | 0.0616 | 100% (inactive) |
| CC(C)C[C@H](NC(=O)[C@@H]1CCCN1)C(=O)NCC(N)=O [prolylleucylglycinamide] (10 µM) | 0.103 | 99% (inactive) |
| O=C(O)/C=C/c1ccc(O)cc1 [naringeninic-acid] (10 µM) | 0.0231 | 102% (inactive) |
| CCOC(=O)c1cnc2c(cnn2CC)c1NN=C(C)C [etazolate] (10 µM) | 0.254 | 100% (inactive) |
| C=CC(=O)Nc1cc2c(Nc3ccc(F)c(Cl)c3)ncnc2cc1OCCCN1CCOCC1 [canertinib] (10 µM) | -0.116 | 107% (inactive) |
| O=[N+]([O-])c1cn2c(n1)OC[C@@H](OCc1ccc(OC(F)(F)F)cc1)C2 [pretomanid] (10 µM) | 0.0902 | 112% (inactive) |
| Cc1[nH]cnc1CN1CCc2c(c3ccccc3n2C)C1=O [alosetron] (10 µM) | -0.0421 | 98% (inactive) |
| c1ccc(-c2nn3c(c2-c2ccnc4cc(OCCN5CCOCC5)ccc24)CCC3)nc1 (10 µM) | 0.686 | 80% (inactive) |
| CCOc1ccc(Cc2cc([C@]34OC[C@](CO)(O3)[C@@H](O)[C@H](O)[C@H]4O)ccc2Cl)cc1 [ertugliflozin] (10 µM) | -0.0565 | 107% (inactive) |
| [NH-]c1c[n+](N2CCOCC2)no1 [linsidomine] (10 µM) | -0.0679 | 117% (inactive) |
| CCCCCCCCCCC(O)C1C=CC2C(=O)N(c3ccccc3)C(=O)C2N1Nc1ccc([N+](=O)[O-])cc1 (stereo unspecified) (10 µM) | 0.496 | 69.5% (inactive) |
| CO[C@H]1C[C@H](O[C@H]2CC[C@@]3(C)[C@H](CC[C@@H]4[C@@H]3CC[C@]3(C)[C@@H](C5=CC(=O)OC5)[C@@H](OC(C)=O)C[C@]43O)C2)O[C@@H](C)[C@@H]1O [oleandrin] (0.833333 µM) | -0.173 | 118% (inactive) |
| O=C(Oc1ccccc1)c1ccccc1O [phenyl-salicylate] (10 µM) | -0.0306 | 103% (inactive) |
| CNCCCC1(c2ccccc2)OC(C)(C)c2ccccc21 (stereo unspecified) [talopram] (10 µM) | -0.07 | 111% (inactive) |
| CCCc1nc2c(C)cc(-c3nc4ccccc4n3C)cc2n1Cc1ccc(-c2ccccc2C(=O)O)cc1 [telmisartan] (10 µM) | 0.215 | 100% (inactive) |
| Clc1cccc(C(c2ccc3[nH]cnc3c2)n2ccnc2)c1 (stereo unspecified) [liarozole] (10 µM) | 0.138 | 98% (inactive) |
| CO/N=C(\C(=O)N[C@@H]1C(=O)N2C(C(=O)O)=C(CSc3nc(C)c(CC(=O)O)s3)CS[C@H]12)c1csc(N)n1 [cefodizime] (10 µM) | 0.129 | 101% (inactive) |
